Sampled rows, rich in hits. Any-hit rate of the full collection: about 2.9%.
GLP-1R inv ag – acts as inverse agonist at human GLP-1 receptor. Potency, µM (titrated, usually from 38.3 µM), actives largely listed as inhibitors. 410,000 tested, 1.6% active. HEK293 GLP-1R CRE-luciferase, luminescence, 24 h; GLP-1R form is constitutively active; note: nearly all actives have a fitted effect of over 55% in size
Target sequence (P43220 whole entry, looked up): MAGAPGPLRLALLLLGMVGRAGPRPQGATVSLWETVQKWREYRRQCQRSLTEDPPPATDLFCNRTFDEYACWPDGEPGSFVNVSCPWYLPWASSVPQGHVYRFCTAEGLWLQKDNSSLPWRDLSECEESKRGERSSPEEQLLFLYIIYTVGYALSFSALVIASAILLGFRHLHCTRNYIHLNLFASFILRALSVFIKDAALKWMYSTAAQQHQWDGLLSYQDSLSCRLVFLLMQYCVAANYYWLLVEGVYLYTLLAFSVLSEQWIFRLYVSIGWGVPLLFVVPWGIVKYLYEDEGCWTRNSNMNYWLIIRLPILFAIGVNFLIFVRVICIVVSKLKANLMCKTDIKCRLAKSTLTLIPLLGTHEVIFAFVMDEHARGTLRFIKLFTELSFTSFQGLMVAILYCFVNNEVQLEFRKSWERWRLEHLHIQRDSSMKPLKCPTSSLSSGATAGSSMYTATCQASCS
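Readout was luciferase luminescence, measured 12 min after detection reagent at room temperature. Beforehand, GLP-1R reporter HEK293 cells had sat 12 h, then received compounds for 24 hr at 37 deg C.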
HEK293 tox – cytotoxic in the GLP-1 receptor inverse agonist counter-screen; HEK293 cAMP-luciferase reporter cells, luminescence, 24 h; Potency, µM (doses to about 38.3 µM), most hits filed as inhibitors; 410,000 tested, 0.13% active; AID 624418;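 note: loss of luciferase light is scored as toxicity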
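Cells in DMEM/10% Nu serum/1% pen-strep, 1536-well format. Pre-incubated 12 h, dosed with 23 nL compound, incubated a further 24 h. Luciferase detection, 12 min at room temp, luminescence.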
GLP1R ag – GLP-1 receptor (human) agonism; HEK293 GLP-1R CRE-luciferase, luminescence, 4-6 h; cells express a hypersensitive GLP-1R form; 380,000 tested, 0.007% active; Potency, µM (titrated, usually from 45.6 µM), hits mostly activators; P43220
ClpP mod – qHTS Assay for Activators of ClpP; ATP-dependent Clp protease proteolytic subunit (Bacillus subtilis (strain 168)), P80244; purified B. subtilis ClpP, FRET peptide cleavage, 20 min; Potency, µM (highest dose often 57.5 µM); 340,000 tested, 1.9% active; AID 651965, 2013; active = well fitted falling curve with a large enough effect; inconclusive = small, poorly fitted or top-dose-only effect; inactive = no such curve, though single readings can be large or run the other way; note: the source files actives as falling curves though it sought activators and does not explain the sign; nearly all actives have a fitted effect of over 65% in size
Target sequence (P80244 whole entry, looked up): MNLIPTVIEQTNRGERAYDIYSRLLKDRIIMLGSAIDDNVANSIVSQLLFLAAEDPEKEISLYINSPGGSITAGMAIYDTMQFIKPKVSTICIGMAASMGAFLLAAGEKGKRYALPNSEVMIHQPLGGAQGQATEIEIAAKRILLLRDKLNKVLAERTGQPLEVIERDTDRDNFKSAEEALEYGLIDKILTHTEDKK
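ClpP 10 microg/mL final, pH 8 Tris/KCl buffer with BSA, glycerol, Tween-20; compound pinned in; FRET-FV substrate; RT 20 min; Ex320/Em430; ΔFRET vs ADEP 5.8 microM, DMSO, no enzyme.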
LDHA block – inhibitors of human lactate dehydrogenase A | purified LDHA, NADH/diaphorase-resazurin fluorescence; active compounds read low | activity change, % (values are at about 110 or 230 µM) | 480,000 tested, 0.15% active | AID 1347041; in the data active = activity change below about -30%; inconclusive = mostly about -25% to -30%
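Human LDH5 (2 nM) was incubated with 0.06 mM NADH and 0.2 mM pyruvate for 5 min at room temperature in Tris pH 7.4. Remaining NADH was coupled through diaphorase/resazurin, and resorufin fluorescence was read at 0 and 20 min.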
p53 reactivation – restores transcriptional activity of mutant p53 | H1299 p53-A138V BP100-luciferase reporter, luminescence, 24 h | Potency, µM (series often up to 92.2 µM), most hits filed as activators | 320,000 tested, 0.063% active | AID 504706; note: nearly all actives have a fitted effect of over 45% in size
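p53-null H1299 cells stably carrying temperature-sensitive p53-A138V and a BP100-luciferase reporter were pinned with compounds (4-point, 1:5 series) and held 24 hrs at 37 deg C. Luminescence was read 10 min after detection reagent.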
Large screens that a line does not name were inactive. Unless noted, calls come from the whole dose curve; as a rule, active = well fitted curve in the direction sought with a large enough effect; inconclusive = small, poorly fitted or top-dose-only effect, or another doubt; inactive = no such curve, though single readings can be large; an effect the other way counts as inactive or inconclusive.

CCC(=O)N1CC2(CC(c3cccc(NC(=O)COc4ccc(Cl)cc4)c3)=NO2)C[C@@H]1C(N)=O (some centres undefined)	none (no result: GLP-1R inv ag, HEK293 tox, GLP1R ag, ClpP mod, LDHA block)
COCc1ccc(C(=O)NC2CCCc3c2cnn3-c2cc(C)cc(C)c2)s1 (centres undefined)	GLP-1R inv ag 7.1µM
CCC(C)(c1nnnn1-c1c(C)cccc1C)N(N=O)c1ccccc1Cl (centres undefined)	GLP-1R inv ag 7.94µM
O=C1c2ccsc2SCCN1Cc1c(Cl)cccc1Cl	GLP-1R inv ag 2.5µM
CC(=O)Nc1nc2n(n1)C(c1ccc(Cl)cc1)C=C(C)N2 (centres undefined)	ClpP mod 3.16µM
Cc1ccc(S(=O)(=O)c2c(C)cc(C)nc2Oc2cccc(C(F)(F)F)c2)cc1	GLP-1R inv ag 5µM
CC1CCN(S(=O)(=O)c2ccc3c(c2)N(CC(=O)NCc2ccccc2Cl)C(=O)CS3)CC1	GLP-1R inv ag inconclusive (no result: GLP1R ag, p53 reactivation)
CCOC(=O)c1ccccc1NC1c2ccccc2C(=O)N1c1cc(C)ccn1 (centres undefined)	GLP-1R inv ag 13µM
COc1cc(SC)ccc1C(=O)Nc1cccc(S(=O)(=O)NC2=NCCCCC2)c1	none
CC(C)(C)c1ccc(-c2nc(C#N)c(NCCCn3ccnc3)o2)cc1	none (no result: ClpP mod)
CCCn1cnc2c(SCCc3ccccc3)nc(N)nc21	none (no result: p53 reactivation)
O=C(NCCC1=CCCCC1)C(=O)NCC(c1ccco1)N1CCN(c2ccccc2)CC1 (centres undefined)	none
Cc1ccc(C(=O)c2c(C)oc3c2C(=O)C(=O)c2ccccc2-3)cc1	GLP-1R inv ag inconclusive, HEK293 tox 5.01µM
Cc1cccc(Nc2nc(N3CCOCC3)nc(N3CCOCC3)n2)c1	GLP-1R inv ag 5.6µM, p53 reactivation inconclusive (no result: ClpP mod)
CC(C)Oc1nc2ccccc2nc1C(C#N)C(=O)NCc1ccccc1 (centres undefined)	none (no result: GLP-1R inv ag, HEK293 tox, GLP1R ag, ClpP mod, p53 reactivation)
CCC[C@H]1CN(c2ccc(Br)cc2)C(=O)[C@@H]1CC(=O)Nc1ccccc1	GLP-1R inv ag 11µM (no result: p53 reactivation)
Cc1[nH]c2ccccc2c1C(c1c(C)[nH]c2ccccc12)c1c(C)[nH]c2ccccc12	none (no result: GLP-1R inv ag, HEK293 tox, GLP1R ag, p53 reactivation)
O=C(Nc1cccc2ccccc12)OC1C=CS(=O)(=O)C1 (centres undefined)	GLP-1R inv ag 10µM
Cc1ccc(S(=O)(=O)/N=C(/c2ccc(F)cc2)N2CCCCC2)cc1	ClpP mod 32µM
COc1ccc(-c2cc(C(F)(F)F)nc(SCCC(=O)N3CCOCC3)n2)cc1	ClpP mod 25.1µM
COc1ccc(S(=O)(=O)n2nc(-c3ccc(Cl)cc3)cc2N)cc1	GLP-1R inv ag 10µM
COc1ccc(CNC(=O)CN2CCN(C(c3ccccc3)c3ccccc3)CC2)cc1	GLP-1R inv ag 13µM (no result: ClpP mod)
COc1ccc(C2=Nn3c(nnc3C3CCCCC3)SC2)cc1OC	GLP1R ag 3.16µM
COc1ccc(C(C(=O)Nc2ccc3c(c2)OCO3)N(C)C(=O)Cc2c[nH]c3ccccc23)cc1 (centres undefined)	GLP-1R inv ag 2.24µM
COc1ccc(N/N=C(\C#N)C(=N)SCc2ccccc2)cc1	GLP-1R inv ag 0.282µM, HEK293 tox inconclusive
CCOc1ccccc1CNC(=O)c1ccc(-c2nc(CSc3ccc(C)cc3)c(C)o2)cc1	ClpP mod inconclusive (no result: GLP1R ag, p53 reactivation)
Cc1cc(/C=N/NC(N)=S)c(C)n1-c1ccc(Cl)c(Cl)c1	GLP-1R inv ag inconclusive, HEK293 tox 3.16µM (no result: ClpP mod)
Cc1c(C(=O)OC2CCCCC2)[nH]c2c1C(=O)CC(c1ccccc1Cl)C2 (centres undefined)	GLP-1R inv ag inconclusive (no result: GLP1R ag, p53 reactivation)
COc1ccc(/C=C/C(=O)Nc2ccc3nc4c(c(Nc5ccc(OC)c(OC)c5)c3c2)CCCC4)cc1	GLP-1R inv ag 8.91µM, HEK293 tox 4.47µM (no result: GLP1R ag, p53 reactivation)
COc1ccc(NC(=S)N/N=C/c2ccc(F)cc2)cc1OC	GLP-1R inv ag inconclusive, HEK293 tox 5.6µM (no result: ClpP mod)
Nn1c(Cc2cccc3ccccc23)nnc1SCn1nnc2ccccc2c1=O	GLP-1R inv ag inconclusive
O=C(NCC1(c2ccccc2)CCCC1)c1ccccc1Br	GLP-1R inv ag 10µM (no result: ClpP mod)
COc1cc(C(=O)NCCOc2cc(C)ccc2C(C)C)cc(OC)c1OC	GLP-1R inv ag 3.5µM (no result: ClpP mod)
O=C(NCc1cccc(Cl)c1)C1Cc2c(-c3ccccc3)ccnc2O1 (centres undefined)	none (no result: p53 reactivation)
COc1cc(Cl)c(C)cc1NC(=O)c1cc2c(s1)-c1c(C)cccc1OC2	none (no result: GLP1R ag, p53 reactivation)
O=C(c1ccc(-c2ccccc2Cl)o1)N1CCCCCCC1	GLP-1R inv ag 5.6µM, GLP1R ag inconclusive (no result: ClpP mod, p53 reactivation)
C=CCc1ccc(O)c(OC)c1	none (no result: GLP-1R inv ag, HEK293 tox, ClpP mod, LDHA block, p53 reactivation)
S=C1Nc2ccccc2CS1	GLP-1R inv ag inconclusive, HEK293 tox inconclusive (no result: p53 reactivation)
COCCCNC(=O)C1CCN(c2nc(C)cc(C)n2)CC1	ClpP mod inconclusive
O=[N+]([O-])c1ccc(N2CCOCC2)cc1NC(c1ccccc1)c1ccccc1	none
COc1cc(OC)c(C=NNC(=S)NC23CC4CC(CC(C4)C2)C3)c(OC)c1	GLP-1R inv ag inconclusive, HEK293 tox inconclusive (no result: p53 reactivation)
c1ccc2nc3ccccc3nc2c1	none
CC(C)NC(=O)c1ccccc1NS(=O)(=O)c1ccc(Br)s1	GLP-1R inv ag inconclusive (no result: p53 reactivation)
CC(C)[C@H](NC(=O)N1CC(=O)Nc2ccccc21)C(=O)N[C@H](Cc1c[nH]c2ccccc12)C(=O)O	GLP-1R inv ag inconclusive (no result: p53 reactivation)
COc1ccc(-c2cc(C(F)(F)F)nc(SCC(=O)NCc3cccs3)n2)cc1	ClpP mod 35.5µM
O=C1CN(C(=O)CSc2ccc(-c3ccc(F)cc3)nn2)c2ccccc2N1	none (no result: ClpP mod)
CC(C)(C)c1nnc(NC(=O)NS(=O)(=O)c2ccccc2)s1	ClpP mod 20µM
Cc1ccc2[nH]cc(C(C(=O)O)N3CCN(c4ccc(Cl)c(Cl)c4)CC3)c2c1 (centres undefined)	none (no result: GLP-1R inv ag, HEK293 tox, GLP1R ag, ClpP mod, p53 reactivation)
Cc1ccc(C(C)C)c(OCCNC(=O)c2cncc(Br)c2)c1	GLP-1R inv ag 10µM
CCOc1ccc(OCc2cccc(C(=O)Nc3ccc(CN4CCCCC4)cc3)c2)cc1	GLP-1R inv ag 4.5µM, HEK293 tox inconclusive, p53 reactivation inconclusive
O=c1c2c(nc3cc(-c4cccc(Cl)c4)[nH]n13)CCC2	GLP-1R inv ag inconclusive, ClpP mod 28µM, p53 reactivation inconclusive
FC(F)Sc1ccc(NC(=S)NC(c2ccccc2)c2ccccc2)cc1	GLP-1R inv ag 4µM, HEK293 tox inconclusive
CCOc1ccc(/C=N/NC(=O)c2ccccc2NC(=O)c2ccc(OC)cc2)cc1	ClpP mod 28.2µM, p53 reactivation inconclusive
CCC(=O)NC(c1cccc([N+](=O)[O-])c1)c1c(OC(C)=O)ccc2ccccc12 (centres undefined)	GLP-1R inv ag inconclusive, ClpP mod 28µM
CCC(=O)NC(c1ccccc1)c1c(OC(C)=O)ccc2ccccc12 (centres undefined)	GLP-1R inv ag inconclusive (no result: ClpP mod)
Cc1cccc(OC(C)C(=O)Nc2ccc3c(c2)OCCO3)c1 (centres undefined)	none (no result: ClpP mod, p53 reactivation)
O=C(CSc1nnc(-c2ccncc2)n1Cc1ccco1)Nc1ccccc1F	none (no result: ClpP mod)
CCCOC(=O)/C(=C\C=C\c1ccccc1)NC(=O)c1ccccc1	GLP-1R inv ag 2.5µM (no result: ClpP mod)
Cc1ccccc1C(=O)NC(NC(=S)Nc1ccc(S(N)(=O)=O)cc1)C(Cl)(Cl)Cl (centres undefined)	GLP-1R inv ag inconclusive
CC(C)C(O)(c1ccccc1)C(CN1CCOCC1)c1ccccc1 (centres undefined)	GLP-1R inv ag inconclusive
